Assay results reported in ChEMBL document CHEMBL4513141, “CO-ADD screening of NIH (USA) - Clinical Collection” (2021).
Entries with a potency or affinity are not part of this list.

What follows are molecules tested on Cryptococcus neoformans. Conditions: Concentration 20 uM; ASSAY_TEST Inhibition of Fungal Growth; detection method Resazurin; Absorption (OD600-OD570); plate type 384well; NBS; CORNING #3640.

SMILES	Inhibition
Cc1ccc(N(CC2=NCCN2)c2cccc(O)c2)cc1 [PHENTOLAMINE]	-2.31%
COC1=CC(=O)C[C@@H](C)[C@]12Oc1c(Cl)c(OC)cc(OC)c1C2=O [GRISEOFULVIN]	-0.94%
Cc1ccc(C)c(OCCCC(C)(C)C(=O)O)c1 [GEMFIBROZIL]	-1.55%
C[C@]12C=CC(=O)C=C1CC[C@@H]1[C@@H]2[C@@H](O)C[C@@]2(C)[C@H]1CC[C@]2(O)C(=O)COC(=O)CCC(=O)[O-].[Na+] [PREDNISOLONE SODIUM SUCCINATE]	1.35%
O=C1N=C([O-])NC1(c1ccccc1)c1ccccc1.[Na+] [PHENYTOIN SODIUM]	1.23%
